Source: PubChem BioAssay
Active and inactive are the calls of the source. Unless noted, no rule for the calls is given here.

What was measured:
[1] = tested on: Wnt5a (protein binding on small-molecule microarray); assay: small molecules binding Wnt5a protein – biophysical, small-molecule microarray, 635/667 nm fluorescence, primary screen (AID 1142); settings: 635 nm fluorescence, higher = more signal;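 also: fluorescence read at 667 nm with signal to noise per printed feature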
[2] = ATP-based viability of Huh7 replicon cells – cell-based, CellTiter-Glo luminescence, basal, 48 h, cytotoxicity control for HCV replication inhibitor project, primary screen (AID 1143); settings: higher = more signal, called active from +8 up or from −8 down;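 also: Huh7 hepatoma cells carrying a hepatitis C replication reporter with no stimulus; test concentration not given here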
[3] = Pseudomonas biofilm growth suppression – PAO1 strain, BacTiter-Glo luminescence, LB-PBS, primary screen (AID 1144); settings: P. aeruginosa PAO1 biofilm, 12 h, higher = more signal
[4] = basal CRE-LacZ reporter activity in PC12 – cell-based, unstimulated, primary screen (AID 1145); settings: no forskolin, luminescence, 4.5 h, higher = more signal, called active from +8 up or from −8 down
[5] = forskolin-driven CRE-LacZ activity in PC12 – cell-based, CRE-LacZ reporter, forskolin-stimulated, primary screen (AID 1146); settings: luminescence, 4.5 h, higher = more signal, called active from +8 up or from −8 down;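 also: PC12 cells with 6xCRE LacZ reporter stimulated by forskolin 10 µM; beta-galactosidase reporter signal reflecting CREB driven transcription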
[6] = biological target: Streptavidin (Streptomyces avidinii) (UniProt P22629); assay: compounds binding control protein streptavidin – biophysical, small-molecule microarray, 635/667 nm fluorescence, artefact control for SMM compound annotation, primary screen (AID 1147); settings: higher = more signal;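 also: signal reflects streptavidin binding to arrayed compounds as a control protein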
Sequence of Streptavidin (Streptomyces avidinii) (P22629 whole entry, looked up): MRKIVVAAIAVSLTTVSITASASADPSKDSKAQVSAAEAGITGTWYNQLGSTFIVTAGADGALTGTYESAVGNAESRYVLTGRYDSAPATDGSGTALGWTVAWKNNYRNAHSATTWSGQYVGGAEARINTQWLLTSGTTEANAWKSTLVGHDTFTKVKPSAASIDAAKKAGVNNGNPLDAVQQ

[7] = probe aInhba binding on compound microarray – biochemical, small-molecule microarray, 635/667 nm fluorescence, primary screen (AID 1148); settings: higher = more signal;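 also: score merges 667nm spot fluorescence with signal-to-noise for antibody binding to printed compounds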
Torsin-1A (Homo sapiens) [8] = biological target: Torsin-1A (Homo sapiens) (UniProt O14656); assay: TOR1A wild-type binding on microarray – cell lysate, small-molecule microarray, lysate, 635/667 nm, primary screen (AID 1149); settings: COS7 hTOR1A-WT lysate, 635 nm fluorescence, higher = more signal
Sequence of Torsin-1A (Homo sapiens) (O14656 whole entry, looked up): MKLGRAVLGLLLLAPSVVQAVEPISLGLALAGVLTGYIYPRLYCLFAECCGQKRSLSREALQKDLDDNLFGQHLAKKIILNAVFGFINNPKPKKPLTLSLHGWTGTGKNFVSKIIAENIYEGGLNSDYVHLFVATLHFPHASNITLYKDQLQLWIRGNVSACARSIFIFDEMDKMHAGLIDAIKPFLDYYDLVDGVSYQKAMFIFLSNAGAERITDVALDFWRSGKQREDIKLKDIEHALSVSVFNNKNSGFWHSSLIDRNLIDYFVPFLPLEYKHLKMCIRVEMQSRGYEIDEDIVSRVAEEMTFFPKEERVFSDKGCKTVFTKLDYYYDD

Torsin-1A (Homo sapiens) [9] = biological target: Torsin-1A (Homo sapiens) (UniProt O14656); assay: torsin A mutant lysate binding on microarrays – cell lysate, small-molecule microarray, COS7 lysate, 635/667 nm fluorescence, primary screen (AID 1150); settings: COS7 hTOR1A mutant lysate, 635 nm fluorescence, higher = more signal;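 also: score pools 667 nm emission and signal to noise measuring lysate protein binding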
[10] = tested on: Sonic hedgehog protein (Shh); assay: Sonic hedgehog microarray binding compounds – biochemical, small-molecule microarray, 635/667 nm fluorescence, primary screen (AID 1151); settings: 635 nm fluorescence, higher = more signal;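 also: Shh protein binding to compounds spotted on small-molecule microarray slides; score combines spot fluorescence intensity with signal-to-noise across triplicate slides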

| SMILES | composite z-score [1] | z-score [2] | z-score [3] | z-score [4] | z-score [5] | composite z-score [6] | composite z-score [7] | composite z-score (Torsin-1A (Homo sapiens) [8]) | composite z-score (Torsin-1A (Homo sapiens) [9]) | composite z-score [10] |
| --- | --- | --- | --- | --- | --- | --- | --- | --- | --- | --- |
| CC1CC/C=C\[C@H]2OC34C=CCN(C(C)C)C(=O)[C@H]3N(C(C)CO)C(=O)[C@@H]4C2C(=O)O1 (stereo not given in full) | -0.293 | 0.143 (inactive) | -0.657 (inactive) | -1.04 (inactive) | -0.627 (inactive) | -0.447 | 1.09 | 0.0269 | -0.381 | 1.09 |
| COC(=O)[C@@]1(Cc2ccc(F)cc2)[C@H]2c3cc(C(=O)N(C)C)n(Cc4cccc5ccccc45)c3C[C@H]2CN1C(=O)c1ccccc1 | 1.23 | -0.741 (inactive) | 0.529 (inactive) | 0.0075 (inactive) | 0.287 (inactive) | 0.0609 | 0.115 | 0.639 | 1.49 | -0.685 |
| CCCC1(C(=O)OC)C=C2C(=C(C(C)C)C(=O)C2C)CN1 (stereo not given) | -0.0597 | -0.349 (inactive) | 0.2 (inactive) | 0.786 (inactive) | -0.645 (inactive) | -0.481 | -0.0791 | -0.814 | 0.29 | -0.182 |
| COC(=O)[C@@]1(Cc2ccc(F)cc2)[C@H]2c3cc(C(=O)N4CCCC4)n(CCSCCO)c3C[C@H]2CN1C(=O)c1ccccc1 | 0.0841 | -1.11 (inactive) | -0.375 (inactive) | 0.397 (inactive) | 1.13 (inactive) | -0.383 | -0.0477 | -0.319 | 0.301 | -0.697 |
| COCCCNC(=O)[C@]1(Cc2ccccc2CN=[N+]=[N-])N=C(c2ccc(OCCCO)cc2)O[C@@H]1c1ccccc1N=[N+]=[N-] | 0.693 | -4.12 (inactive) | 0.206 (inactive) | 2 (inactive) | -0.786 (inactive) | 0.437 | 0.4 | 0.637 | 0.557 | -0.448 |
| C=C(C(=O)CC[C@@H](OC(=O)c1cccnc1)c1cccc(OCCO)c1)C(C)C | 0.222 | -2.97 (inactive) | -0.372 (inactive) | 1.67 (inactive) | -1.24 (inactive) | -0.0835 | -0.0736 | -0.0348 | -0.234 | 1.72 |
| O=C(c1ccccc1)N1Cc2ccccc2C[C@@]2(N=C(c3ccc(OCCCO)cc3)O[C@H]2c2ccccc2)C1=O | 1.27 | -4.73 (inactive) | -0.191 (inactive) | 0.904 (inactive) | -1.12 (inactive) | 0.491 | 0.0658 | 0.881 | 1.06 | 2.19 |
| C=CC[C@]1(C(=O)NCCN2CCOCC2)N=C(c2ccc(OCCCO)cc2)O[C@H]1c1ccccc1 | 0.891 | -0.541 (inactive) | 0.154 (inactive) | 2.55 (inactive) | -0.0077 (inactive) | 0.416 | 0.119 | 2.03 | 1.44 | 0.638 |
| CCCCCCc1nc(-c2ccc(OC)nc2)c(C)c2c1[Si](C(C)C)(C(C)C)OC2 | -0.0701 | -2.75 (inactive) | -1.13 (inactive) | 0.106 (inactive) | -0.556 (inactive) | -0.2 | 0.0536 | 0.397 | -0.57 | 0.417 |
| O=C1NC(=O)C2C1C=CC(C(O)c1ccc(F)cc1)N2Nc1ccc(Cl)cc1Cl (stereo not given) | -0.166 | -1.79 (inactive) | -0.762 (inactive) | 0.0535 (inactive) | -0.207 (inactive) | -0.346 | -0.0645 | -0.556 | -0.348 | -0.354 |
| COC(=O)[C@]1(Cc2ccccc2N=[N+]=[N-])N=C(c2ccc(OCCCO)cc2)O[C@@H]1c1ccccc1CN=[N+]=[N-] | 0.65 | -3.74 (inactive) | -0.923 (inactive) | -0.137 (inactive) | 0.0992 (inactive) | 0.127 | 0.122 | 1.12 | 0.085 | 0.754 |
| C=C(C(=O)CC[C@@H](OC(=O)c1ccccc1-c1ccccc1C(=O)O)c1ccc(OCCO)cc1)C(C)C | 1.04 | 0.0006 (inactive) | -0.367 (inactive) | 3.88 (inactive) | 2.07 (inactive) | 0.0206 | -0.0468 | -0.13 | 0.261 | 2.1 |
| C=CCOC(=O)[C@@H]1[C@H]2C(=O)O[C@H](c3ccccc3)[C@H](c3ccccc3)N2[C@H](c2ccc(OCCOC(=O)[C@H]3C[C@H]4C(=O)N[C@@H](CCCCN(C)C)C(=O)N4[C@H]3c3cccc(OCCO)c3)cc2)[C@@]12C(=O)Nc1ccccc12 | -0.234 | 0.132 (inactive) | -0.306 (inactive) | -0.394 (inactive) | -0.647 (inactive) | 1.61 | -0.141 | 1.2 | 0.824 | 0.769 |
| CC(C)C[C@H]1NC(=O)CNC(=O)[C@@]23C(=O)N[C@@H](Cc4ccccc4)C2[C@H](C)[C@@]2(C)O[C@H]2C3/C=C/C/C=C\CNC1=O (stereo not given in full) | -0.0443 | 0.0643 (inactive) | -0.0124 (inactive) | 0.483 (inactive) | 0.201 (inactive) | -0.185 | -0.0719 | -0.0633 | 0.129 | 1.93 |
| COCCCNC(=O)[C@@]1(Cc2ccccc2I)c2ccccc2C(=O)N(Cc2ccccc2OC)[C@H]1c1ccc(CO)cc1 | -0.43 | -3.39 (inactive) | 0.767 (inactive) | 0.531 (inactive) | -0.797 (inactive) | -0.67 | -0.162 | 0.884 | 0.431 | -0.845 |
| CC(C)c1ccc(NN2C(C(O)c3ccccc3)C=CC3C(=O)N(c4ccccc4)C(=O)C32)cc1 (stereo not given) | 0.297 | -0.0828 (inactive) | -0.89 (inactive) | 0.433 (inactive) | -0.0336 (inactive) | 0.576 | 0.271 | -0.388 | 0.514 | -0.983 |
| O=C1NC(=O)C2C1C=CC(C(O)C(c1ccccc1)c1ccccc1)N2Nc1ccccn1 (stereo not given) | 0.367 | 0.604 (inactive) | -0.725 (inactive) | -0.898 (inactive) | -0.804 (inactive) | -0.0787 | 0.096 | 0.675 | 1.06 | 0.676 |
| COC(=O)C1=CC(c2ccc(CO)cc2)=CC(C2CC2)N(Cc2cc3c(cc2Br)OCO3)C=C1C(=O)OC (stereo not given) | 0.92 | -3.35 (inactive) | 0.754 (inactive) | -0.904 (inactive) | -0.5 (inactive) | 1.52 | 0.225 | 0.312 | 0.832 | 1.21 |
| C=CCC(OC(C)=O)[C@@H]1[C@@H](N(Cc2cccc3ccccc23)C(=O)c2ccc(C)cc2)c2cc(OCCCO)ccc2N1C(=O)Cc1ccc2ccccc2c1 (stereo not given in full) | 0.245 | -0.72 (inactive) | -0.234 (inactive) | 1.46 (inactive) | -0.0127 (inactive) | 0.652 | -0.101 | 0.125 | -0.564 | -0.0314 |
| COc1ccc(CCNC(=O)[C@@]2(c3ccc([N+](=O)[O-])cc3)CC(=O)N(C3CCCCC3)[C@@H]2c2ccc(CO)cc2I)cc1 | 1.07 | -4.72 (inactive) | 1.02 (inactive) | 0.441 (inactive) | 0.0398 (inactive) | -0.0827 | -0.0695 | 0.628 | 0.0294 | 0.575 |
| [N-]=[N+]=NCc1ccccc1C[C@]1(C(=O)N2CCCCC2)COC(c2ccc(OCCCO)cc2)=N1 | 0.114 | -4.72 (inactive) | -0.919 (inactive) | 1.93 (inactive) | 1.43 (inactive) | 0.997 | -0.441 | 0.555 | 0.278 | 0.349 |
| C=CCNC(=O)[C@H]1[C@@H]2C(=O)O[C@@H](c3ccccc3)[C@@H](c3ccccc3)N2[C@@H](c2ccc(OCCO)cc2)[C@]12C(=O)N(C(=O)OCCOC)c1ccc(C#CCNC(N)=O)cc12 | 0.0992 | -0.646 (inactive) | -1.36 (inactive) | -0.618 (inactive) | -0.779 (inactive) | 0.286 | -0.0313 | 0.668 | 0.83 | 0.984 |
| C=CCNC(=O)[C@H]1[C@@H]2C(=O)O[C@@H](c3ccccc3)[C@@H](c3ccccc3)N2[C@@H](c2ccc(OCCO)cc2)[C@]12C(=O)N(C(=O)OCCOC)c1ccc(C#CCC(C(=O)OC)C(=O)OC)cc12 | 1.12 | -1.17 (inactive) | 0.0229 (inactive) | 0.0614 (inactive) | -0.228 (inactive) | 1.26 | 0.389 | 0.77 | 0.944 | 1.96 |
| COC(=O)C(CC#Cc1ccc2c(c1)[C@]1(C(=O)N2)[C@H](C(=O)NC[C@H](O)c2ccccc2)[C@H]2C(=O)O[C@H](c3ccccc3)[C@H](c3ccccc3)N2[C@@H]1c1ccc(O)cc1)C(=O)OC | -0.174 | -0.187 (inactive) | 1.07 (inactive) | 0.488 (inactive) | -0.517 (inactive) | -0.765 | -0.0736 | -0.93 | -0.62 | 0.21 |
| CC(C)C[C@@H]1NC(=O)[C@H]2C[C@@H](C(=O)O)[C@@H](c3cccc(OCCO)c3)N2C1=O | -0.107 | -0.513 (inactive) | -0.443 (inactive) | 0.561 (inactive) | -0.411 (inactive) | -0.0612 | 0.0228 | 0.994 | 2.17 | 1.42 |
| COC(=O)[C@]1(Cc2ccccc2CN=[N+]=[N-])N=C(c2ccc(OCCCO)cc2)O[C@@H]1c1ccccc1N=[N+]=[N-] | 0.786 | -5.02 (inactive) | -0.332 (inactive) | 3.72 (inactive) | 0.335 (inactive) | -0.174 | 0.0082 | -0.0005 | -0.147 | 0.336 |
| C[C@]12C(=O)N(CCO)[C@@H]3C(=O)N(c4ccc(Cl)cc4)CC=CC31O[C@@H]1/C=C\CCCOC(=O)C12 (stereo not given in full) | -0.68 | 0.0051 (inactive) | -0.21 (inactive) | 0.467 (inactive) | 0.0098 (inactive) | -0.542 | -0.21 | -1.5 | -0.706 | 1.18 |
| CO[C@H]1O[C@H](CO)[C@@H](OC(=O)CCc2ccccc2)[C@@H]2OC(=O)[C@@H](Cc3ccc4ccccc4c3)C/C=C/C[C@H](Cc3ccc4ccccc4c3)C(=O)O[C@@H]12 | 0.0032 | -2.59 (inactive) | -0.302 (inactive) | -0.151 (inactive) | 0.336 (inactive) | -0.452 | -0.13 | -1.32 | 1.06 | -0.657 |
